45 compounds from PMC4336329 (PLoS ONE, 2015) can be followed below.

Hit rate of the full screen: of about 310,000 compounds, about 14,000 (4.5%) showed an effect of 50% or more. The effect is printed as a negative number. The full list was thinned out, with strong results kept by preference.
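Note: peak tail current of the secondary pulse compared with the same well before compound.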

human ether-à-go-go-related gene (hERG) potassium channel, sequence (Q12809 whole entry, looked up): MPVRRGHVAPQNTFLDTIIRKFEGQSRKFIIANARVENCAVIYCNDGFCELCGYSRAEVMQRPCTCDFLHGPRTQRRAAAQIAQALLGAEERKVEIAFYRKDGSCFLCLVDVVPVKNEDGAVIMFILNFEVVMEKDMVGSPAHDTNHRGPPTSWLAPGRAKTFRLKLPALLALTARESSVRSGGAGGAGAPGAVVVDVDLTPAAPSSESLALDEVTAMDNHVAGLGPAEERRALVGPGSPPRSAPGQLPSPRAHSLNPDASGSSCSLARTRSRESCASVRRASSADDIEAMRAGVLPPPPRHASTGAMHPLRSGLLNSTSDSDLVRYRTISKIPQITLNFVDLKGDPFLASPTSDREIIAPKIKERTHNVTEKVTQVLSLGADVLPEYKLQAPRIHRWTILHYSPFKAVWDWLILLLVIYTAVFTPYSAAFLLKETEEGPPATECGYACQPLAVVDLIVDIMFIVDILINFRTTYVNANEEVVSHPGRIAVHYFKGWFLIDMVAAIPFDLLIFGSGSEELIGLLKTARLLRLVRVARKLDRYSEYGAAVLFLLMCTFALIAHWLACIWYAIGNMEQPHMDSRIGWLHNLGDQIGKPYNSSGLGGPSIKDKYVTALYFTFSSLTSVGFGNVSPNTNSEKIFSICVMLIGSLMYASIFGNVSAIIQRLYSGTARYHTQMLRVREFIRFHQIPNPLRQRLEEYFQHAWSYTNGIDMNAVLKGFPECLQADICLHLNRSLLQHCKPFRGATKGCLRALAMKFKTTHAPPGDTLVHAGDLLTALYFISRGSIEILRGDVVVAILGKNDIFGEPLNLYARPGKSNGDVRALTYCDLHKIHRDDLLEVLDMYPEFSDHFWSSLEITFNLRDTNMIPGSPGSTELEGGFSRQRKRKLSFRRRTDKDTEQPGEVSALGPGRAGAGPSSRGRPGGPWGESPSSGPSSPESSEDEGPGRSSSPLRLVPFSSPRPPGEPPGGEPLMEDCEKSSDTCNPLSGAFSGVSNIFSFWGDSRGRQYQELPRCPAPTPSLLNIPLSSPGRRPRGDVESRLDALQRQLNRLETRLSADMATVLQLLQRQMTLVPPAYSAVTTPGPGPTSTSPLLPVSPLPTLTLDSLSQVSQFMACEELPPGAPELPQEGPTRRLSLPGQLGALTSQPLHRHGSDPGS

This assay concerns the target human ether-à-go-go-related gene (hERG) potassium channel (human, UniProt Q12809). As to the kind of experiment: primary screen, population patch clamp on CHO cells stably expressing hERG; higher = less effect of the substance.
Turning to `CCCCNc1nc(CC)c2c(c1C#N)CCCC2`, the “hERG current change (%, negative = inhibition) at 10uM” value stood at 8.24%.
The value for `CCN(CC)c1ccc(/C=N/NC(=O)Cc2cccs2)cc1` was -16.6%; that for `Cc1cc(NC(=O)C(=O)NCCN2CCN(C(=O)c3cccs3)CC2)ccc1Br` was -63.7%.
On to `Cc1c(CC(=O)N2CCN(C(=O)C3COc4ccccc4O3)CC2)c(=O)oc2c(C)c(O)ccc12` (stereo not drawn), for which the “hERG current change (%, negative = inhibition) at 10uM” value is recorded as -20%.
The value for `O=C(NCCc1ccc(Cl)cc1)C1CCCN1C(=O)Nc1ccccc1` (stereo not drawn) was -11.5%.
With `NNC(=O)CCN1CCN(Cc2ccccc2)CC1`, the “hERG current change (%, negative = inhibition) at 10uM” value is reported as 17%.
For `CCCNC(=O)C1CCN(S(=O)(=O)c2cccc3nonc23)CC1` the value was -3.97%.
The value for `COc1ccc(SCC(=O)Nc2ccc(N3CCN(C)CC3)c(F)c2)cc1` was -49.7%; that for `COCCCn1c(C)csc1=Nc1cccnc1` was 4.68%; that for `c1ccc(-n2c(Cc3cccnc3)nc3cnccc32)cc1` was -50.5%.
Take `COc1ccc2[nH]c3c(=O)n(/N=C/c4ccc(OC)c(CN5CCCC5)c4)c(C)nc3c2c1`: the “hERG current change (%, negative = inhibition) at 10uM” value amounted to -45.3%.
For `COc1ccc(-c2nn(-c3ccccc3)cc2N)cc1` the value was -3.82%; for `COc1ccc(C(=O)C2CCCN(Cc3c(F)ccc(F)c3F)C2)c(OC)c1` (stereo not drawn), -30.9%.
For `O=C(COc1cc(Cl)c(Cl)cc1Cl)NCCN1CCOCC1` the value was -7.1%; for `Nc1ccc(S(=O)(=O)Nc2ccc(C(=O)c3ccccc3)cc2)cc1`, -2.92%.
Turning to `CCOc1cccc(-c2nn3c(-c4cc(C)[nH]n4)nnc3s2)c1`, the “hERG current change (%, negative = inhibition) at 10uM” value is given as -58.2%.
For `C=CCc1cc(Cl)ccc1OCCCNC(C)CC.O=C(O)C(=O)O` (stereo not drawn) the value was -55.7%.
As for `Cc1ccc(OCCn2ccnc2)c([N+](=O)[O-])c1`, the “hERG current change (%, negative = inhibition) at 10uM” value is reported as -4.29%.
For the compound `Cn1ncc(Cl)c1C(=O)N1CCN(c2cccc(Cl)c2)CC1`, the “hERG current change (%, negative = inhibition) at 10uM” value is -8.7%.
For `O=C(O)CSc1nnc(Nc2ccccc2)n1-c1ccccc1` the value was 18.6%; for `COc1ccc(/C(C)=N/NC(=O)CCC(=O)Nc2ccc(Cl)cc2Cl)c(OC)c1`, -3.74%; for `COc1ccc(-c2nc(CN3CCC(C(=O)NC4CCN(Cc5ccccc5)CC4)CC3)c(C)o2)cc1OC`, 1.67%.
The value for `CCc1ccc(-c2csc3[n+]2CCN3C(C)=O)cc1.[Br-]` was -29.1%; that for `O=[N+]([O-])c1cc2c(cc1Br)CCN2` was 11.2%; that for `CC(C)C(=O)Nc1ccc(Cc2ccc(NC(=O)C(C)C)c(O)c2)cc1O` was -23%.
For `O=C(Cn1cnc2c(oc3nc4c(cc32)CCCC4)c1=O)Nc1cccc(Cl)c1` the value was 16.2%; for `Cc1ccc(NC(=O)C(C)Sc2nnc(-c3cccnc3)o2)cc1` (stereo not drawn), 11.9%; for `CNC(=O)CSc1nnc(-c2ccncc2)n1Cc1ccccc1`, 9.26%.
`Cc1cccc(NC(=O)c2cccc(S(=O)(=O)N(C)c3ccccc3)c2)n1`: the “hERG current change (%, negative = inhibition) at 10uM” value is recorded as -28.7%.
The value for `COc1ccc(-c2[nH]ncc2CN2CCC(OCc3ccccc3)CC2)c(F)c1` was -80.7%; that for `O=C(NCC(=O)N1CCN(c2cccc(Cl)c2)CC1)c1ccc(Br)o1` was -78.4%; that for `N#Cc1ccc(NC(=O)CN2CCN(c3ccccn3)CC2)cc1` was -71.9%.
For the compound `Cn1c(COc2ccc(F)cc2)nc2ccccc21`, the “hERG current change (%, negative = inhibition) at 10uM” value was -0.759%.
For `CN(C)/C=N/c1sccc1C(N)=O` the value was 6.62%; for `Cl.O=C(CN1CCCCC1)Nc1cccc(Cl)c1`, -28.8%.
For the compound `Nc1cc(=O)[nH]c(N2CCN(c3ccccc3)CC2)n1`, the “hERG current change (%, negative = inhibition) at 10uM” value came out at 24.2%.
For `Cc1ccc(C(O)(CNCc2ccccc2)c2ccccc2)cc1` (stereo not drawn) the value was -33.9%.
For `O=C(Nc1ccccc1)c1cc(-c2ccccc2Cl)no1`, the “hERG current change (%, negative = inhibition) at 10uM” value came out at -4.91%.
For `Cc1ccc2[nH]c3c(=O)n(CCN4CCOCC4)cnc3c2c1` the value was -17.5%; for `COc1ccc(/C=N\NC(=O)CCN2CCN(c3ccccc3)CC2)cc1OC`, -56.9%.
Consider `COc1ccc(CN(C)C(=O)COC(=O)c2c(-c3ccccc3Cl)noc2C)cc1`, for which the “hERG current change (%, negative = inhibition) at 10uM” value is recorded as -15.1%.
Regarding `CCCCC(=O)Nc1c(O)c2ccccc2[nH]c1=O`, the “hERG current change (%, negative = inhibition) at 10uM” value is given as -0.31%.
On to `C(=C\c1ccccc1)/CSc1nnc(-c2cccnc2)n1Cc1ccco1`, for which the “hERG current change (%, negative = inhibition) at 10uM” value is given as -70.8%.
In the case of `COc1ccc(C(=O)COc2ccc3c(C)cc(=O)oc3c2)cc1`, the “hERG current change (%, negative = inhibition) at 10uM” value was 11.1%.
The value for `O=C(/C=C/c1ccc(Cl)cc1)N1CCOCC1` was 9.65%.
